# PP1 inh = blocks human PP1-alpha phosphatase, a PP5 counter-screen | P62136 | purified PP1alpha, OMFP fluorescence | inhibition, % at 6.7 µM | 0.9% of 320,000 active | AID 2235;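 active = inhibition above the mean inhibition of all tested compounds plus 3 SD, computed separately for each screening campaign, cut at about 15% in these data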
# Target sequence (P62136 whole entry, looked up): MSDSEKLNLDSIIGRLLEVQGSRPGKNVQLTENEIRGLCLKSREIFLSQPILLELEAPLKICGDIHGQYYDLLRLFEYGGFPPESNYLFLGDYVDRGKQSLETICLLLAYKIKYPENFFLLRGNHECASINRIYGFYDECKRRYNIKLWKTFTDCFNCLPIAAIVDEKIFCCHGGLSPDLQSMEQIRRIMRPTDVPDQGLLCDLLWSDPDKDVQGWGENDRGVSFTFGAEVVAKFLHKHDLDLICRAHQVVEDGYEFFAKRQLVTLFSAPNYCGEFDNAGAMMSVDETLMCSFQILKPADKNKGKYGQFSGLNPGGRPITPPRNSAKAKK
# IDE cell inh = inhibits human insulin-degrading enzyme in HEK cells | AID 434962 | inhibition, % at 5.59 µM | 0.41% of 320,000 active | FAbetaB cleavage, fluorescence polarization | P14735;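 active = percent inhibition above the average of all tested compounds plus 3 SD, set per screening campaign, cut at about 16% in these data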;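 note: IDE supplied by intact live HEK cells; FP after avidin binding of uncleaved biotin substrate so inhibition keeps polarization high; 0% = DMSO wells and 100% = 60 µM reference IDE inhibitor Ii1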
# IDE act = activators of human insulin-degrading enzyme in cells | P14735 | HEK cells, FAbeta-B cleavage, fluorescence polarization; 0% vehicle, 100% cell-free pure enzyme wells | activation, % at 5.96 µM | 0.073% of 340,000 active;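 active = activation above the mean of all tested compounds plus 3 SD, set per screening campaign, cut at about 17% in these data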
# PP5 inh = PP5 (human) phosphatase inhibition; P53041; inhibition, % at 6.7 µM; 0.18% of 320,000 active; purified PP5c, OMFP substrate fluorescence; AID 1987;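 active = inhibition above the campaign's mean inhibition across all tested compounds plus 3 SD, cut at about 9.5% in these data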;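 note: 0% = DMSO only and 100% = 100 µM cantharidin control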
# Exocytosis inh = lytic granule exocytosis inhibition; inhibition, % at 10 µM; 0.66% of 360,000 active; TALL-104 LAMP-1 surface exposure, flow cytometry; cells stimulated with thapsigargin and PMA;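 active = inhibition above about 55%, limit read from the data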
# SKKanGAS inh = blocks kanamycin growth of S. pyogenes SKKanGAS strain; BacTiter-Glo, 6 h; inhibition, % at 7.5 µM; 1.3% of 300,000 active;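 active = mean replicate score, as percent of positive control median, at least 50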;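 note: strain carries kanamycin resistance gene driven by streptokinase promoter and grows in 40 µg/ml kanamycin; loss of luminescence reflects streptokinase promoter inhibition or plain growth inhibition; 0% = median of DMSO wells and 100% = positive control at its reference dose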
# IDE inh confirm = cellular human IDE inhibition, confirmation. HEK cells, FAbetaB cleavage, fluorescence polarization. shares compounds with IDE cell inh. AID 435028. 51% of 1,200 active. inhibition, % at 5.59 µM;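 active = mean inhibition across triplicate wells above the cutoff set by the earlier primary insulin-degrading enzyme screen, cut at about 16% in these data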;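 note: 0% = DMSO wells and 100% = 60 µM reference IDE inhibitor Ii1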
# HEK cytotox = kills HEK cells in IDE inhibitor counter-screen; HEK293 cytotoxicity, ATP luminescence; inhibition, % at 5.59 µM; 28% of 1,200 active; shares compounds with IDE cell inh; in the data active = inhibition above about 22%;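 note: 0% = vehicle wells and 100% = reference cytotoxic drug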
# Granule exo CP1 = lytic granule exocytosis inhibition; shares compounds with Exocytosis inh; TALL-104 cells, LAMP-1 externalization, flow cytometry; stimulated with PMA plus thapsigargin; 11% of 1,500 active; inhibition, % at 10 µM; in the data active = inhibition above about 60%;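 note: 0% = stimulated vehicle wells and 100% = unstimulated wells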
# * = called active by the depositor; / = no result shown. Sampled rows, rich in hits. Any-hit rate of the full collection: about 2.8%.
SMILES,PP1 inh,IDE cell inh,IDE act,PP5 inh,Exocytosis inh,SKKanGAS inh,IDE inh confirm,HEK cytotox,others
CCc1cccc(C)c1NC(=O)COC(=O)c1c2c(nc3ccccc13)/C(=C\c1cccs1)CCC2,7.5,6.5,1.6,2.6,4.6,15.0,/,/,
Cc1cc2c(cc1C)-n1nnnc1C(N(Cc1ccccc1)Cc1ccccc1)C(=O)N2 (stereo not given),/,/,/,/,0.0,/,/,/,
C/C(=N\Nc1nc(N2CCCCC2)nc(N2CCOCC2)n1)c1cccs1,-4.8,5.4,7.4,2.1,-0.6,1.0,/,/,
COc1cc(/C=C2\SC(=S)N(NS(=O)(=O)c3ccc(C)cc3)C2=O)ccc1O,2.8,72.0*,-96.1,0.3,3.1,7.7,160.8*,11.6,
O=c1onc(-c2ccccc2)c2ccccc12,0.5,16.4*,9.3,-0.4,-2.6,2.2,6.5,2.6,
C=CCC(=O)N(CC)CC1CCCN(CCc2cccc(F)c2)C1 (stereo not given),/,/,1.9,/,22.5,-3.1,/,/,
COc1ccc(Cc2nnc(NC(=O)CS(=O)(=O)c3ccccc3)s2)cc1OC,1.2,3.0,-0.8,2.3,-2.4,-0.9,/,/,
CCc1nnc2c(NCCc3ccccc3)nc3ccccc3n12,-1.5,2.6,1.9,3.1,4.3,-5.7,/,/,
COc1ccccc1N1CCN(CCS(=O)(=O)c2cc(Cl)ccc2Cl)CC1,/,/,/,/,-3.6,/,/,/,
CN(C)c1ccc(/C=C(/C(=O)c2ccc(Cl)cc2Cl)n2cncn2)cc1,3.2,141.3*,-145.9,2.2,6.8,5.1,161.8*,28.2*,
Cc1ccccc1S(=O)(=O)Cc1ccc(C(=O)N2CCN(c3cccc(C)c3C)CC2)o1,4.0,16.7*,-5.7,3.6,7.3,18.2,5.9,68.9*,
Cc1cccc(C(=O)NCC(c2ccc(F)cc2)N2CCOCC2)c1 (stereo not given),1.5,16.3*,5.6,0.1,1.8,-6.3,7.0,7.3,
Cc1ccc(O)c(C(=O)c2cc(C#N)c(=O)n(-c3nccs3)c2)c1,-3.3,51.1*,-42.8,-7.5,5.6,21.2,65.3*,9.9,
CCOc1ccc(CCNS(=O)(=O)c2ccc3c(c2)N(C(C)=O)CCO3)cc1OCC,-0.3,2.4,6.7,1.6,-2.3,-0.6,/,/,
COc1cccc2[nH]c3c(N4CCC(C)CC4)ncnc3c12,1.1,1.7,-0.9,4.1,-0.1,3.8,/,/,
C=CCN1C(=O)/C(=C/c2ccc(O)cc2)S/C1=N/c1nccs1,-4.0,118.6*,-111.3,0.5,-5.5,9.3,93.5*,20.1,
CN1C(=O)c2cccc3c(N(C)C)ccc(c23)C1=O,-3.1,45.7*,-44.8,6.2,8.5,-8.2,51.5*,11.0,
COCC(=O)Nc1sc2c(c1C(=O)OC)CCCC2,-0.7,-3.1,1.8,0.1,-7.1,-4.4,/,/,
CN1CCN(Cc2nc3ccccc3c(=O)n2Cc2nc(-c3cccc([N+](=O)[O-])c3)cs2)CC1,/,/,/,/,43.4,/,/,/,
CN(C)c1nc(SCC(=O)Nc2ccccc2)nc(N2CCOCC2)n1,2.2,20.2*,-13.3,0.7,1.2,-1.9,15.5,7.6,
NNC(=O)/C(=C\c1ccc(Br)cc1)NC(=O)c1cccs1,6.6,17.4*,8.1,-0.1,0.9,3.5,6.6,8.1,
O=C(OCC(=O)N1CCN(C(=O)c2ccco2)CC1)c1cc(-c2ccc(Cl)c(Cl)c2Cl)nc2ccccc12,13.0,1.0,-0.7,4.5,0.7,-6.2,/,/,
O=P(c1ccccc1)(c1ccccc1)C(O)c1cccs1 (stereo not given),/,/,/,/,-0.6,/,/,/,
O=C(Cn1nnc(-c2ccccc2)n1)OCc1ccccc1,-3.4,-5.4,1.9,-2.5,2.2,-2.6,/,/,
CCOc1ccc(NC(=O)Cn2nnc(C(=O)NCc3ccc4c(c3)OCO4)c2N)cc1,5.4,-1.7,0.7,1.9,-1.6,-1.1,/,/,
SMILES,PP1 inh,IDE cell inh,IDE act,PP5 inh,Exocytosis inh,SKKanGAS inh,IDE inh confirm,HEK cytotox,others
Cc1sc2ncnc(SCC(=O)NC(=O)c3cccn3C)c2c1C,6.8,19.2*,-10.8,-1.1,3.2,3.2,2.5,17.7,
Cc1cccc(N2CCN(C(=O)CSCc3c(C)noc3C)CC2)c1C,8.0,16.6*,-2.7,0.7,1.3,5.5,0.1,64.7*,
CCN(CC)c1ccc(/C=C(\C#N)C(N)=S)cc1,5.5,22.2*,-101.3,6.2,7.1,-9.5,13.4,11.3,
COc1cc(/C=C2\SC(=S)N(NS(=O)(=O)c3ccccc3)C2=O)ccc1O,1.3,74.3*,-102.6,2.4,0.1,13.7,160.8*,6.6,
COc1ccc(CCNC(=O)c2c(O)c3ccccc3[nH]c2=O)cc1,-0.1,5.8,4.3,5.2,-0.1,4.6,/,/,
CN(C)c1ccc(/C=C(/NC(=O)c2ccccc2Cl)C(=O)NCCN2CCOCC2)cc1,6.4,17.7*,2.9,1.0,-19.8,-3.3,1.9,10.8,
Cc1ccc(-n2sc3ccccc3c2=O)cc1,-1.0,97.2*,-51.0,-2.0,74.2*,95.6*,32.4*,99.4*,Granule exo CP1=33.0
Cc1cc(OCC(=O)Nc2ccc(Br)cc2)cc2c1C(=O)CC(C)(C)O2,4.2,16.8*,/,4.5,15.6,6.4,-0.3,22.0,
Cc1ccc(NC(=O)CN2C(=O)S/C(=C\c3ccc(OCC(=O)O)c(Br)c3)C2=O)cc1,3.2,2.5,4.8,0.9,-8.6,6.2,/,/,
CN(C)c1nc(SCC(=O)Nc2ccc(Cl)c(Cl)c2)nc(N2CCOCC2)n1,0.8,22.9*,-56.0,1.7,73.9*,6.7,8.7,26.9*,
COc1ccc([C@@H]2CC(=O)c3c(O)cc(O)cc3O2)cc1O,1.4,0.2,4.7,-2.0,1.2,/,/,/,
Cc1ccc(OCC(=O)NCCNC(=O)c2ccccn2)cc1,0.3,5.5,4.8,1.4,4.2,1.4,/,/,
Cc1cccc(N2CCN(C(=O)c3cn(C)c(=O)c4c3c3ccccc3n4C)CC2)c1C,-0.1,0.8,-6.0,4.9,18.4,11.1,/,/,
CC(=O)OC(C)=O,-0.9,-3.5,4.6,0.5,-1.9,/,/,/,
O=C1CC(NC(=O)C(F)(F)F)=NN1c1ccccc1,-1.1,-0.3,5.8,1.2,-0.4,3.6,/,/,
Cc1c(C)c2ccc(OCC(=O)N3CCC[C@@H]3C(=O)O)c(C)c2oc1=O,-1.5,17.2*,4.6,5.3,-2.1,-0.3,1.7,15.0,
CCN(CC)c1ccc(/C=C2\C(=O)c3ccc(C(=O)O)cc3C2=O)cc1,-7.4,141.5*,-106.4,-1.9,7.4,/,25.9*,12.2,

# Bioassay records as filed in PubChem.
